This is an account of results in PubChem BioAssay (Tox21).

Assay [1] in a line: qHTS assay to identify small molecule agonists of the sonic hedgehog signaling (Shh) pathway - cell viability counter screen (AID 1259366). Note: nearly all actives have a fitted effect of over 50% in size. The method in brief:
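CellTiter-Fluor fluorescence read-out, 1 hr at 37C, added after 23hr compound exposure. Cells: 3T3 Gli1-Luc, an NIH/3T3 clone with stably integrated Gli1-Luc reporter, plated 4hr before compound.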
For orientation: Quantitative high-throughput screening tests each substance at several concentrations.

The nature of assay [2]: qHTS assay to identify small molecule antagonists of the sonic hedgehog signaling (Shh) pathway - cell viability counter screen (AID 1259367). Note: nearly all actives have a fitted effect of over 55% in size. Put shortly:
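CellTiter-Fluor signal in conditioned medium-stimulated 3T3 Gli1-Luc cells, 23 hr compound exposure, 37C.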

A short description of assay [3]: qHTS assay to identify small molecule agonists of the sonic hedgehog signaling (Shh) pathway (AID 1259368; calls by dose curve;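 note: NIH/3T3-derived 3T3Gli1-Luc cells carrying a stable Gli1-driven firefly luciferase reporter; series mostly up to about 92 µM; nearly all actives have a fitted effect of over 15% in size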). The method in brief:
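Hedgehog pathway agonism scored by increased firefly luciferase luminescence in 3T3Gli1-Luc cells treated 24 hr at 37 C; detection used a 30 min room-temperature reagent incubation.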

Assay [4] concerns the target Estrogen receptor beta (Homo sapiens) (UniProt Q92731). The assay is described as follows: qHTS assay to identify small molecule agonists of the estrogen receptor beta (ER-beta) signaling pathway (AID 1259377; active = well fitted activation curve with a large enough effect in the signal ratio in the repeat runs, not every such curve was filed as active; the % refers to the signal ratio). Put shortly: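 Beta-lactamase reporter readout: fluorescence of LiveBLAzer B/G FRET substrate after 2 h at room temperature, following 16 h compound treatment of ER-beta-UAS-bla HEK293T cells at 37C in 2% charcoal-stripped FBS medium.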

The target is the same in assay [5]. As to the kind of experiment: qHTS assay to identify small molecule antagonists of the estrogen receptor beta (ER-beta) signaling pathway (AID 1259378; active = well fitted inhibition curve with a large enough effect in the signal ratio in the repeat runs, not every such curve was filed as active; the % refers to the signal ratio). Put shortly:
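Antagonist mode: compounds added to beta-lactamase reporter HEK293T ER-beta-UAS cells stimulated with E2 (1nM final), 16 hr at 37C. LiveBLAzer B/G FRET substrate, 2 hours room temperature, fluorescence read-out.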

A short description of assay [6]: qHTS assay to identify small molecule agonists of the androgen receptor (AR) signaling pathway in the presence of an antagonist - cell viability counter screen (AID 1259379).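 Note: MDA-kb2 human breast cancer cells carrying an MMTV luciferase reporter; series mostly up to about 92 µM; nearly all actives have a fitted effect of over 25% in size.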 Put shortly: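 MDA-kb2 viability measured by CellTiter-Fluor fluorescence in the same wells as the luciferase signal; nilutamide 3.0uM final; 15-point compound titration; 16 hr at 37C.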
The nature of assay [7]: qHTS assay to identify small molecule antagonists of the estrogen receptor beta (ER-beta) signaling pathway - cell viability counter screen (AID 1259382).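 Note: HEK293T cells carrying ER-beta-UAS-bla reporter stimulated with estradiol; series mostly up to about 92 µM; nearly all actives have a fitted effect of over 55% in size.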 Put shortly: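 Readout: luminescence, CellTiter-Glo, same wells as bla assay. System: ER-beta-UAS-bla GripTite HEK293T, 2% charcoal-stripped FBS. Exposure: compounds plus 1nM 17-beta-estradiol, 16 hr, 37C.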
Assay [8] is described as follows: qHTS assay to identify small molecule agonists of the estrogen receptor beta (ER-beta) signaling pathway - cell viability counter screen (AID 1259380). Note: nearly all actives have a fitted effect of over 30% in size. Note: potency is the fitted concentration of half-maximal effect. Put shortly:
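Measured: luminescence from CellTiter-Glo after 30 min at room temperature, added to wells already read for the LiveBLAzer FRET reporter (2 hr substrate); ER-beta-UAS-bla HEK293T cells had 16 hr compound treatment at 37C, 5% CO2.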

In assay [9] the target is Androgen receptor (Homo sapiens) (UniProt P10275). As to the kind of experiment: qHTS assay to identify small molecule agonists of the androgen receptor (AR) signaling pathway in the presence of an antagonist (AID 1259381; calls by dose curve; note: nearly all actives have a fitted effect of over 15% in size). The method in brief:
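Luminescent ONE-Glo read, 30min at room temperature, follows 16hr compound exposure (15 concentrations) of MDA-kb2 cells at 37C, 0% CO2, with nilutamide added at 3.0uM final.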

Assay [10] can be described thus: qHTS assay to identify small molecule antagonists of the sonic hedgehog signaling (Shh) pathway (AID 1259369; calls by dose curve; note: nearly all actives have a fitted effect of over 45% in size). Put shortly:
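NIH/3T3 stable Gli1-Luc clone, 2,000 cells/well, 4hr settle; cpd + conditioned medium 24hr; Luc reagent 30min RT; luminescence.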

A number with no mark means an inactive call. Inconclusive results are not listed. The source made the active and inactive calls. Unless noted, calls come from the whole dose curve; as a rule, active = well fitted curve in the direction sought with a large enough effect in the repeat runs; inconclusive = weak or mixed curves; inactive = no such curve, though single readings can be large; an effect the other way counts as inactive or inconclusive. Non-standard residues stand in square brackets, D forms with d. Residues, ends and D or L forms follow the SMILES beside them. *: point of attachment. Sta = CC(C)C[C@H](N)[C@@H](O)CC(=O)O; Isovaleryl = CC(C)CC(=O)*

Sequence of Estrogen receptor beta (Homo sapiens) (Q92731 whole entry, looked up): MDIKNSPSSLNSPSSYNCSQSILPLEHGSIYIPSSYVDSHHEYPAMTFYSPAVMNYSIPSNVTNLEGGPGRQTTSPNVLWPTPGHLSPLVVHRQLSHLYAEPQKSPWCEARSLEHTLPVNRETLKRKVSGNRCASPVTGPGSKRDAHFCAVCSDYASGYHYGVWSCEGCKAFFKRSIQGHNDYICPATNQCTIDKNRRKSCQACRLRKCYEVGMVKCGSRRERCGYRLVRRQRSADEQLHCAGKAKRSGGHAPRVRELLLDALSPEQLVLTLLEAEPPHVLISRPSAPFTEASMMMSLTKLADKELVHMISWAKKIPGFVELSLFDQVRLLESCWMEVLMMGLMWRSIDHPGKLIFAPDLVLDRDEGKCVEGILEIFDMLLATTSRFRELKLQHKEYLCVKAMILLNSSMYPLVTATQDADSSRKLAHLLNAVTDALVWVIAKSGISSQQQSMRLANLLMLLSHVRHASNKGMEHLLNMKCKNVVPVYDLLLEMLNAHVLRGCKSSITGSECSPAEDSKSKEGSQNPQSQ
Sequence of Androgen receptor (Homo sapiens) (P10275 whole entry, looked up): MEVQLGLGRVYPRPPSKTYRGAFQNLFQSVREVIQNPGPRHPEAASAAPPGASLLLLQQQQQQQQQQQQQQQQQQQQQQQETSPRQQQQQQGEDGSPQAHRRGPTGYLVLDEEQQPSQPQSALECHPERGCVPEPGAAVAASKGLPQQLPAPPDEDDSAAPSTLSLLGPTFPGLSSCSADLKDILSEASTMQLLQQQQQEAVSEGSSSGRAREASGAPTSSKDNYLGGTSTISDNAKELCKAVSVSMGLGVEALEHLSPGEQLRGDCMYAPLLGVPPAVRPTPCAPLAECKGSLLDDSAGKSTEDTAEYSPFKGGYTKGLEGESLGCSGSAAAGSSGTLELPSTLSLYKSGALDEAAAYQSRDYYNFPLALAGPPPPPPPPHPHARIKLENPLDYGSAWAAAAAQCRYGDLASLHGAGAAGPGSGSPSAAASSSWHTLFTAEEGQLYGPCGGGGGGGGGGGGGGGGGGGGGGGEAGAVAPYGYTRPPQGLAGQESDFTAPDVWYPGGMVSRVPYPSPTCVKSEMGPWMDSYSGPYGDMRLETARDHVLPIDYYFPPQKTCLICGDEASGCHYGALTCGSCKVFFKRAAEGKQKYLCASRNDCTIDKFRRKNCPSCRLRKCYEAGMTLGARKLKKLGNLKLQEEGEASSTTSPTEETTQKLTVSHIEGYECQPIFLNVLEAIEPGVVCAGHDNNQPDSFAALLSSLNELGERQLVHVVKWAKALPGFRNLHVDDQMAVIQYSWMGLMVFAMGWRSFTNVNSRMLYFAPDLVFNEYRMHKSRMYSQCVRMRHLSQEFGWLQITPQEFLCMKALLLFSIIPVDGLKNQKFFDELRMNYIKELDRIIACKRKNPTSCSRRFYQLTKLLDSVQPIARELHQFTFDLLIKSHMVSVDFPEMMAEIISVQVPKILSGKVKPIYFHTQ

As to `O=C1Nc2ccccc2C1=O`, the outcome in assay [1], in [2], in [3], in assay [5], in [6] and in assay [7] was inactive. In addition, the Potency entry in [4] is “inactive”.
For `CC(C)CC(=O)N[C@H](C(=O)N[C@H](C(=O)N[C@@H](CC(C)C)[C@@H](O)CC(=O)N[C@@H](C)C(=O)N[C@@H](CC(C)C)[C@@H](O)CC(=O)O)C(C)C)C(C)C` (Isovaleryl-VV[Sta]A[Sta]-OH), the result in assay [1], in [2], in assay [3], in [6] and in assay [7] was inactive. In addition, in assay [8], the Potency result was “inactive”.
With `Cc1ccc(N)nc1`, the outcome in assay [1], in [2], in assay [3], in assay [5], in assay [6] and in [9] was inactive. Further, the result in assay [7] was inactive. Further, the Potency result in assay [4] and in [8] was “inactive” throughout.
For the molecule `Cc1ccccc1OCC(=O)O`, the result in assay [1], in assay [2], in assay [3], in assay [5] and in assay [7] was inactive. In addition, the Potency result in [4] and in assay [8] was “inactive” each time.
Consider `CCCCN(CCCC)CCCCCCN(CCCC)CCCC`, for which the call in [1], in assay [2], in assay [3], in assay [5], in assay [6] and in [7] was inactive. For the same molecule, the Potency result in assay [4] and in assay [8] was “inactive” in each case.
In the case of `N#Cc1cc(NC(=O)C(=O)O)c(Cl)c(NC(=O)C(=O)O)c1`, the outcome in assay [1], in [2], in [3], in assay [6], in [9] and in [7] was inactive.
For `Cc1cccc(N)n1`, the molecule was called inactive in assay [1], in assay [2], in [5], in assay [6] and in assay [7]. Also, the Potency result in assay [10] and in assay [8] was “inactive” each time.
Take `O=C[C@@H](O)[C@H](O)[C@H](O)CO`: the molecule was called inactive in [1], in [2], in assay [5], in assay [6], in [9] and in [7]. Moreover, the Potency entry in [10], in assay [4] and in assay [8] was “inactive” each time.
For the molecule `CC(C)=CCC/C(C)=C\C#N`, the molecule was classed as inactive in [1], in assay [2], in assay [3] and in [7].
As for `CC(C)(C)C(=O)CCc1ccc(Cl)cc1`, the result in assay [1], in [2], in assay [5], in assay [6] and in assay [7] was inactive. The Potency result in assay [10], in [4] and in assay [8] was “inactive” throughout.
Consider `COCCCOc1cc(C[C@@H](C[C@H](N)[C@@H](O)C[C@H](C(=O)NCC(C)(C)C(N)=O)C(C)C)C(C)C)ccc1OC`, for which the molecule was classed as inactive in assay [1], in [3], in [6] and in assay [7]. The Potency result in assay [10] and in [8] was “inactive” in each case.
As to `CN1CCN(C(=O)C2CCCCC2)CC1`, the molecule was classed as inactive in assay [1], in assay [2], in assay [5], in assay [6] and in [7]. Also, the Potency entry in assay [10], in assay [4] and in assay [8] was “inactive” each time.
For the molecule `CN(C)CCC[C@@]1(c2ccc(F)cc2)OCc2cc(C#N)ccc21`, the molecule was classed as inactive in assay [1], in assay [2] and in [6]. Also, the Potency in [8] was 2.98 µM (active).
Consider `Nc1nc(Cl)cc(Cl)n1`, for which the outcome in [1], in [2], in [5], in assay [6] and in assay [7] was inactive. In addition, the Potency entry in assay [4] and in [8] was “inactive” each time.
Turning to `CC(C)CC(O)Cc1ccccc1` (stereo unspecified), the molecule was classed as inactive in [1], in assay [2], in assay [5], in assay [6], in assay [9] and in assay [7]. Further, the Potency entry in assay [10], in [4] and in assay [8] was “inactive” in each case.
As to `CC(=O)Nc1ccc(S(=O)(=O)Nc2cc(C)on2)cc1`, the call in [1], in assay [2], in assay [6] and in assay [7] was inactive. In addition, the Potency entry in assay [10] and in assay [8] was “inactive” each time.
Take `CC(C)C(C)C`: the molecule was called inactive in assay [1], in assay [2], in assay [5], in assay [6] and in assay [7]. The Potency result in assay [10], in assay [4] and in assay [8] was “inactive” each time.
As to `C[C@@H]1CCC[C@H](C)N1CCCC(O)(c1ccccc1)c1ccccn1` (stereo partly specified), the molecule was called inactive in assay [2], in assay [3], in [5], in assay [6], in assay [9] and in [7]. In addition, the Potency entry in assay [10], in [4] and in assay [8] was “inactive” throughout.
Turning to `CN(C)CCc1c[nH]c2ccc(C[C@H]3COC(=O)N3)cc12`, the molecule was called inactive in assay [1], in assay [2], in [5], in [6] and in assay [7]. The Potency result in [4] and in assay [8] was “inactive” throughout.
Consider `N=C(N)S(=O)O`, for which the molecule was called inactive in assay [1], in assay [2] and in assay [7]. Also, the Potency result in [8] was “inactive”.
`CC(C)(C)OC=O`: the outcome in assay [1], in assay [2], in assay [5], in [6] and in [7] was inactive. In addition, the Potency result in assay [10], in assay [4] and in assay [8] was “inactive” each time.
`O=C(O)CCCCCCCCCC(=O)O`: the outcome in [1], in [2], in assay [5], in assay [6], in assay [9] and in assay [7] was inactive. In addition, the Potency entry in assay [4] and in assay [8] was “inactive” throughout.
For the molecule `C=CC(C)(CCC=C(C)C)OC(=O)C(C)C` (stereo unspecified), the outcome in assay [1], in [2], in assay [5], in [6] and in assay [7] was inactive. In addition, the Potency entry in assay [10], in assay [4] and in assay [8] was “inactive” throughout.
Regarding `C[n+]1ccccc1/C=N/O`, the molecule was classed as inactive in [1], in [2], in [5], in assay [6] and in assay [7]. In addition, the Potency result in assay [4] and in assay [8] was “inactive” each time.
On to `O=C(OOC(=O)c1ccccc1)c1ccccc1`, for which the molecule was classed as inactive in assay [1], in assay [2], in [6] and in [7]. Further, the Potency entry in [10] and in [8] was “inactive” each time.
As for `CC(C)OCCO`, the result in [1], in assay [2], in [5], in [6] and in assay [7] was inactive. Besides, the Potency entry in assay [10], in [4] and in assay [8] was “inactive” throughout.
Regarding `CC(=O)OCC(=O)[C@@]1(O)CC[C@H]2[C@@H]3CCC4=CC(=O)C=C[C@]4(C)[C@H]3[C@@H](O)C[C@@]21C`, the result in assay [1], in [2], in assay [6] and in assay [7] was inactive. The Potency result in assay [10], in assay [4] and in [8] was “inactive” in each case.
